Experimental findings from PubChem BioAssay AID488841 (Sanford-Burnham Center for Chemical Genomics, 2010) are described below.

The structures appear in SMILES notation. The whole screen tested about 1,400 compounds, of which about 380 (27%) were called active. Some of the results follow. Values without a mark were called inactive.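 Rule for the calls: active = mean inhibition above 50% across duplicate retests at 10 µM; inactive = the rest.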

The inhibition is the drop in the measured response relative to a control, in per cent.

This assay can be described thus: inhibition of NALP1/ASC/caspase-1 reporter signal in yeast, confirmation, NALP1 inhibitor project, S. cerevisiae, luminescence, single concentration (AID 488841).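 Note: plate controls were DMSO in galactose medium for no effect and cells in plain SD medium for full effect.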 As to conditions: S. cerevisiae NALP1/ASC/Caspase-1 reporter, beta-gal luminescence; at 10 µM; active compounds read high.
Consider `Cc1ccc(-c2csc3ncnc(Oc4cccc5ccc(C)nc45)c23)cc1`, for which the inhibition is 19.6%. For the compound `Cc1ccc(/C(N)=N/OC(=O)c2ccc(Cl)cc2Cl)cc1`, the inhibition is 36%. The value for `CCOCCCn1c(=NC(C)=O)c(C(=O)OCC)cc2c(=O)n3ccccc3nc21` was 23.1%.

`Oc1oc(-c2ccccc2)nc1C=Nc1cccc2ccccc12`: the inhibition is 40.1%. Under `CCCNC(=O)c1nnsc1S(=O)c1ccc(Cl)cc1` (stereo not given) stands 99.3% (active); under `COc1ccc(/C=C\c2onc(C)c2S(=O)(=O)N2CCC(C(=O)NCc3ccco3)CC2)cc1`, 41.2%. In the case of `Nc1[nH]c(=O)ncc1F`, the inhibition was 43.8%. For `O=C(NCC1CCCO1)C(c1cccs1)N(Cc1cccs1)C(=O)Cn1nnc(-c2cccs2)n1` (stereo not given), the inhibition was 28.1%. Under `Cc1ccc(C(C[N+](=O)[O-])c2c(C)[nH]n(-c3ccccc3)c2=O)cc1` (stereo not given) stands 78.1% (active). Under `Cc1ccc(/C=N/NC(=O)c2ccc3nc[nH]c3c2)o1` stands 31.1%; under `O=C1C(Nc2ccccc2)=C/C(=N/S(=O)(=O)c2cccs2)c2ccccc21`, 49.6%. Under `O=C(Cn1c(=O)oc2ccccc21)Nc1ccc(Cl)cc1` stands 33%; under `CC[N+]1(CC)CC2=Cc3c(ccc4ccccc34)CC2C1` (stereo not given), 14.5%; under `O=C1c2ccccc2C(Nc2ccc(Cl)cn2)N1Cc1ccccc1` (stereo not given), 55.5% (active). For `O=C(Nc1ccc(Cl)c(Cl)c1)c1ccncc1`, the inhibition is 49.2%. In the case of `CNC(=O)c1ccsc1NC(=O)c1sc2ccccc2c1Cl`, the inhibition is 33.5%. The value for `CN(C)c1ccc(O)c2c1CC1CC3[C@@H](N(C)C)C(=O)C(C(N)=O)=C(O)[C@]3(O)C(=O)C1=C2O` (stereo not given in full) was 28.8%; that for `CCCCNCCOCCOc1ccccc1-c1ccccc1` was 44%; that for `CSc1ccccc1NC(=O)Nc1ccccc1Cl` was 30%. The value for `O=C(CN1CCCCC1)Nc1cccc(Oc2ccccc2)c1` was 25.9%; that for `CCCC(CCC)c1nc2ccncc2[nH]1` was 27.4%. As for `O=C(/C=C/c1ccccc1)/C=C/c1ccccc1`, the inhibition is 47.8%. Under `CN(C)S(=O)(=O)c1ccc(N2CCCC2)c(C(=O)Nc2nc3ccccc3s2)c1` stands 36.7%; under `CCOc1ccc(C2N(c3ccc(F)cc3)C(=O)C3CCCN32)cc1` (stereo not given), 16.4%. Under `Oc1c(I)cc(Cl)c2cccnc12` stands 56.2% (active); under `Cc1cc(C=C2C(=O)c3ccccc3C2=O)c(C)n1C`, 39%. For the compound `O=C1C2C(C(=O)N1/N=C/c1ccc([N+](=O)[O-])o1)C1C=CC2C12CC2` (stereo not given), the inhibition was 34.8%.

In the case of `CCCCNC(=O)Nc1cc(C)on1`, the inhibition is 23.2%. The value for `CCN1CCN(Cc2cccc(Oc3ccccc3)c2)CC1` was 34.3%.

Regarding `COc1ccc(-c2noc(CCC(=O)N3CCC(C)CC3)n2)cc1`, the inhibition was 48%.

For the compound `O=C(NC1=NCCS1)c1ccc(Cl)s1`, the inhibition is 42.9%. The value for `O=C(C(Cc1ccccc1)n1cccc1)N1CCN(c2ccccc2)CC1` (stereo not given) was 46%; that for `COc1ccc(C(C)C)cc1S(=O)(=O)n1cnc(C)c1` was 18.5%; that for `OC(CN1CCN(Cc2ccccc2)CC1)Cn1c2ccccc2c2ccccc21` (stereo not given) was 63.1% (active). In the case of `COC(=O)c1cc(=O)n(-c2c(Cl)cc(C(F)(F)F)cc2Cl)[nH]1`, the inhibition was 28.1%. The value for `COc1ccc(Nc2ccnc(Nc3ccc(OC)cc3)n2)cc1` was 55% (active); that for `NC(=NCCc1ccc(Cl)cc1)NS(=O)(=O)c1ccc(F)cc1` was 23.1%. In the case of `Oc1c(Br)cc(Br)cc1C=Nc1ccc2c(c1)OCO2`, the inhibition was 48.6%.

For `COc1cc2nc(Cl)nc(N3CCN(C)CC3)c2cc1OC`, the inhibition is 39.5%.

As for `CCOC(=O)c1ccc(NC(=O)CC2Sc3ncnn3C2=O)cc1` (stereo not given), the inhibition is 70.7% (active). The value for `CN(C)c1ccc(N/C=C/C(=O)c2ccccc2)cc1` was 35.4%; that for `O=C(O)C1CCN(C(=O)c2csc(-c3ccc4c(c3)CCO4)n2)CC1` was 22.9%. The value for `O=C1NC(c2ccccc2)Nc2c1sc(=S)n2-c1ccccc1` (stereo not given) was 25.1%; that for `O=C1CSC(=S)N1c1cccc(O)c1` was 99% (active).

For `CCOC(=O)C1C(=O)Oc2ccc3ccccc3c2C1C1CCOC1=O` (stereo not given), the inhibition was 19.4%.

Regarding `O=C1CC(c2ccccc2Cl)CC(O)=C1C=Nc1ccccc1` (stereo not given), the inhibition was 52.8% (active).

In the case of `c1csc(C2Nc3ccccc3-c3nc4ccccc4n32)c1` (stereo not given), the inhibition is 31.5%. Take `CS(=O)(=O)N(Cc1ccccc1)c1ccc(C(=O)Nc2ccc3c(c2)OCO3)cc1`: the inhibition was 33.1%. The value for `CCN1CCN(c2cc3c(cc2F)c(=O)c(C(=O)O)cn3C2CC2)CC1` was 14.2%. Under `O=CC1=C(c2ccccc2)Oc2ccccc2O1` stands 94.8% (active); under `O=C(CCNC(=O)c1ccccc1Cl)Nc1ccc2c(c1)OCO2`, 22.9%; under `COc1ccc(OCCCC(=O)Oc2ccc(OC)cc2)cc1`, 42.6%. In the case of `CCOc1nc(N2CCOCC2)nc(N2CCOCC2)n1`, the inhibition was 29.6%. The value for `C=C(C)C(=O)Nc1cccc(C(C)=O)c1` was 10.3%; that for `CCOC(=O)/C=C/C(=O)Nc1cccc([N+](=O)[O-])c1` was 66.3% (active); that for `CCCn1c(-c2cccnc2Cl)nc2cc(Cl)c(Cl)cc21` was 41.4%. Under `Cc1cc(C)c(S(=O)(=O)N(CC(=O)O)CC(=O)O)c(C)c1` stands 25.9%. Take `CCC(C)NC(=O)c1cc2cc3ccc(OC)cc3nc2s1` (stereo not given): the inhibition is 54.9% (active). Under `CC(C)NCCCCOc1cccc(Br)c1` stands 43.9%. Consider `C=C1SC(Nc2c(C)cccc2C)=NC12CCCCC2`, for which the inhibition was 29.4%. As for `CC(C)(C)c1ccc(/C=C/C(=O)c2ccc(NC3=NCCCS3)cc2)cc1`, the inhibition is 43.9%. `CCN1/C(=C/C=C/C=C/c2sc3ccccc3[n+]2CC)Sc2ccccc21`: the inhibition was 51% (active). The value for `CN(C)c1nc(N)nc(CSc2nnnn2-c2ccc(C(=O)O)cc2)n1` was 29.5%. For the compound `NC(=O)/C=C\C(=O)Nc1cccc(C(F)(F)F)c1`, the inhibition is 71.8% (active). Under `O=C1C=CC(=O)N1CCNc1ncc(C(F)(F)F)cc1Cl` stands 46.6%. Consider `COC(=O)/C=C\C(=O)Nc1cccc([N+](=O)[O-])c1`, for which the inhibition is 51.5% (active).

`Cc1ccc(Cl)cc1N1CCN(S(C)(=O)=O)CC1`: the inhibition is 39.6%. The value for `Cc1ccc(C(C[N+](=O)[O-])c2c(N)n(C)c(=O)n(C)c2=O)cc1` (stereo not given) was 96.2% (active); that for `O=C(NC(=S)NCCCN1CCOCC1)c1ccc([N+](=O)[O-])cc1` was 40%; that for `CC(C)C(=O)N(Cc1ccccc1)c1ccccn1` was 19.8%.

As for `Cc1c(Cl)cccc1NC(=O)c1cccc(OC(F)F)c1`, the inhibition was 53% (active). Take `COc1cc(/C=C2\SC(=Nc3ccc(F)cc3)N(c3ccc(F)cc3)C2=O)ccc1OCC(=O)O`: the inhibition was 26.6%.

Take `CCOC(=O)c1ccc(N2CCOCC2)c(NC(=O)COCC(=O)O)c1`: the inhibition was 16.1%. The value for `CCC(C(=O)OC)n1cnc2scc(-c3ccc(C)c(C)c3)c2c1=O` (stereo not given) was 98.8% (active).

`Cc1cccc(NCc2nc3ccccc3n2C)c1`: the inhibition is 66% (active). Under `COc1ccc(CCn2c(C(C)C)nc3c(c(=O)c4ccccc4n3C)c2=O)cc1` stands 25.9%. Under `O=C(Nc1nccs1)c1sc2ccccc2c1Cl` stands 61.4% (active); under `O=C(c1ccco1)N1CCN(Cc2cn[nH]c2-c2cccc3ccccc23)CC1`, 25.2%; under `CNC(=O)c1nnsc1S(=O)c1ccc(Cl)cc1` (stereo not given), 88.7% (active). For `O=[N+]([O-])/C=C/c1ccc2c(ccn2Cc2ccccc2)c1`, the inhibition is 99.9% (active). Under `COCCNC(=O)CCc1ccc(S(=O)(=O)Nc2ccc(C)cc2)cc1` stands 25.8%. Under `CN(C)S(=O)(=O)c1cccc2c1C(=O)c1ccccc1C2=O` stands 39.2%; under `COc1ccc(-c2csc3ncnc(Oc4cccc5ccc(C)nc45)c23)cc1`, 67.6% (active). The value for `CCCCCCOc1ccc(N2C(=O)CC(N3CCC(C(=O)OCC)CC3)C2=O)cc1` (stereo not given) was 21.6%; that for `CC(C)c1ccc(-c2c(C#N)c(N)nc3c2CCCCC3)cc1` was 23.8%. Consider `CC(=O)c1ccc(S(=O)(=O)N2CCCC2)cc1`, for which the inhibition was 23.6%. The value for `Nc1ccc(C(=O)Nc2nc3ccccc3s2)cc1` was 69.7% (active); that for `COc1ccccc1OCCCCN1CCN(c2ccccc2OC)CC1` was 17.7%; that for `COC(=O)c1ccc(/C=C(\C#N)C(=O)NC(C)c2ccccc2)cc1` (stereo not given) was 23.2%. Under `Clc1ccc2oc3c(Cl)ncnc3c2c1` stands 23.1%; under `CCNC(=S)SCCOc1ccccc1C`, 57.5% (active); under `CCOC(=O)c1c(C)[nH]c2c1-c1ccccc1C(=O)C2=O`, 25.1%.

As to `CCCc1[nH]n(-c2nc3ccccc3s2)c(=O)c1C=NCC(C)C`, the inhibition is 54.1% (active). The value for `O=C(CCNc1n[nH]c(=O)[nH]c1=O)N/N=C/c1ccc(C(F)(F)F)cc1` was 26.9%; that for `CCC(C)C(=O)N1c2ccccc2C(=C2SC(C(=O)OC)=C(C(=O)OC)S2)C(=S)C1(C)C` (stereo not given) was 40%; that for `Clc1ccc(CO/N=C2\CCCc3nonc32)c(Cl)c1` was 44.9%.

In the case of `CC(C)c1nc2sc3c(=O)[nH]cnc3c2c2c1CCC2`, the inhibition is 22%. The value for `CC(C)c1ccc(NCCC(=O)c2cccs2)cc1` was 44.8%; that for `CC1CCc2nc3sc4c(c3c(N)c2C1)CCCC4` (stereo not given) was 56.2% (active). The value for `Cc1ccc(S(=O)(=O)NC2=NCN(CCOC(=O)c3ccc([N+](=O)[O-])cc3)CN2)cc1` was 22.2%. The value for `COC(=O)c1cc(=O)n(-c2ccc(F)cc2)c(=Nc2ccc(F)cc2)s1` was 33.2%.

Consider `Brc1ccc(C=Nc2ccc(Nc3ccccc3)cc2)s1`, for which the inhibition is 51.1% (active). In the case of `CN1c2ccccc2Sc2cc(N)ccc21`, the inhibition was 94% (active). `N#CC(C#N)=c1ccc2c(c1)N1C3=C(CCCC3)CC3CCCCC31N=2` (stereo not given): the inhibition is 7.95%. Under `O=C(O)[C@@H](c1ccccc1)N1Cc2ccccc2C1=O` stands 26.9%; under `N#Cc1cnn(-c2ncnc3sc4c(c23)CCCC4)c1N`, 33.3%. Regarding `CC1(C)CC(=O)C2=C(C1)OC(N)=C([N+](=O)[O-])C2c1cccs1` (stereo not given), the inhibition was 42.5%. For `CC(C)CC(=O)N1CCN(S(=O)(=O)c2ccccc2)CC1`, the inhibition was 24.9%. Under `O=C1C=CCC(/C=C/c2ccccc2)O1` (stereo not given) stands 69.2% (active); under `O=C(Nc1cccnc1)Nc1ccc2c(c1)OCO2`, 32.1%.
